Test results as given in the supplement of paper PMC11732987, “Enantioselective OTUD7B fragment discovery through chemoproteomics screening and high-throughput optimisation” (Communications Chemistry, 2025).

Experiments:
Experiment in all cases: log2 ratio of Biotin-Ahx-Ub-VS probe labelling (fragment/DMSO); higher = less target engagement (more negative = stronger competition), active = hit call of the paper (q ≤ 0.05, log2 ratio ≤ -1)
Details in all cases: compound concentration: 200 uM; treatment time: 3 h
[1] = molecular target: T1, USP19 (UniProt O94966)
T1 sequence (whole entry): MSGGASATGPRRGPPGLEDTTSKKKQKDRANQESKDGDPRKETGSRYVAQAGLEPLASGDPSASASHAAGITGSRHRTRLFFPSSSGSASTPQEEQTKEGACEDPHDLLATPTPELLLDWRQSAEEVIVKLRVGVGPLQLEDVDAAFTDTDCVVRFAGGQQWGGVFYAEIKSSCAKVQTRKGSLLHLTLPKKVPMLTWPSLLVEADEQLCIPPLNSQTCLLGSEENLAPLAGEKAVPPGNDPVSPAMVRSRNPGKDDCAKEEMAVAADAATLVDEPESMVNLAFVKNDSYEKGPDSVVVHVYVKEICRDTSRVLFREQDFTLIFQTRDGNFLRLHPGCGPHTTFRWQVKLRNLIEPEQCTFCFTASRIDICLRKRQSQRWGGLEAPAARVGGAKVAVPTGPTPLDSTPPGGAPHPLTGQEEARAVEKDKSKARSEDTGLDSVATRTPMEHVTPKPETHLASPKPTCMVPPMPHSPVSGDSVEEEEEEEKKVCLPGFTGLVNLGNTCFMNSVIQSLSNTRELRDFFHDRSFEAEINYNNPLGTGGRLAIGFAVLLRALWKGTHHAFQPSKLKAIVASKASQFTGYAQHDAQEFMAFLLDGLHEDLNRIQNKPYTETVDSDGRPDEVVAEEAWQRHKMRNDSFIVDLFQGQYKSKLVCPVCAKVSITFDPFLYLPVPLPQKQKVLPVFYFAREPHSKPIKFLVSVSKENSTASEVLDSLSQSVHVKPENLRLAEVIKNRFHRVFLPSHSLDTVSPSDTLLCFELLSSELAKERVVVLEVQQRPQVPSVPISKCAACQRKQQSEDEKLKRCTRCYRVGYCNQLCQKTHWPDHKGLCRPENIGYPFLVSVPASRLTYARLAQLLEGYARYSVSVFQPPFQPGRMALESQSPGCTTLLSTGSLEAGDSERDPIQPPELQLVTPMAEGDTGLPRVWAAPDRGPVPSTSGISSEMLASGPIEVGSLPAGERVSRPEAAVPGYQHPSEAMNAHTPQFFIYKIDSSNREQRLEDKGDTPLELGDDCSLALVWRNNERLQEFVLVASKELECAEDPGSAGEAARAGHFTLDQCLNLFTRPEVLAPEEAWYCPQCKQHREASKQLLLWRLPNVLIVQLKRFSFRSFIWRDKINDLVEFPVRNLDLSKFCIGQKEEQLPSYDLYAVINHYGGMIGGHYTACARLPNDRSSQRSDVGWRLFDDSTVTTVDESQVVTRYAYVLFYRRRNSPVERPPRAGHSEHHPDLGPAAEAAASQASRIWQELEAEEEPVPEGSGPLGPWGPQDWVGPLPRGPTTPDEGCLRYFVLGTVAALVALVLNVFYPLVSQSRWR
In short: (§1)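 Using Biotin-Ahx-Ub-VS at 0.5 µM final for 1 h, DUBs were labelled in HEK293T lysate (495 µg per sample) that had first been treated in triplicate with fragment at 200 µM or vehicle for 3 h. NeutrAvidin enrichment, LysC and trypsin digestion and diaPASEF LC-MS/MS followed. Spectronaut label-free quantities were global-median-normalised. Values are average log2 fragment/vehicle ratios by unpaired t-test, using proteins with ≥2 unique peptides.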

[2] = molecular target: T2, USP22 (UniProt Q9UPT9)
T2 sequence (whole entry): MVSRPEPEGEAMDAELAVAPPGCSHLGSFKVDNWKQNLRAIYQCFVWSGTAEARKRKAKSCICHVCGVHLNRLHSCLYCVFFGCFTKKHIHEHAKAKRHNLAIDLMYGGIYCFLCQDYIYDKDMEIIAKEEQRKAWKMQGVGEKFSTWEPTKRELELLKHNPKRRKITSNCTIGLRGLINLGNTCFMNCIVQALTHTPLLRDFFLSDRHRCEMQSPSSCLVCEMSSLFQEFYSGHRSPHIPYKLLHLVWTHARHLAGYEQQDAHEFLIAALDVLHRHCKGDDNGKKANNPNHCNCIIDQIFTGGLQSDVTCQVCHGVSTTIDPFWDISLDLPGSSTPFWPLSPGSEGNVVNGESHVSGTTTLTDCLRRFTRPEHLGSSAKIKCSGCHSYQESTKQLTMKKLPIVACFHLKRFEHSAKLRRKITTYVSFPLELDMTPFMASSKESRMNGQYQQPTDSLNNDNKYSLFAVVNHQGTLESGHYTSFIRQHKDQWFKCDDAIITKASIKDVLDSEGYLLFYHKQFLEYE
In short: as §1

[3] = molecular target: USP24 (UniProt Q9UPU5)
In short: as §1

[4] = molecular target: T3, USP25 (UniProt Q9UHP3)
T3 sequence (whole entry): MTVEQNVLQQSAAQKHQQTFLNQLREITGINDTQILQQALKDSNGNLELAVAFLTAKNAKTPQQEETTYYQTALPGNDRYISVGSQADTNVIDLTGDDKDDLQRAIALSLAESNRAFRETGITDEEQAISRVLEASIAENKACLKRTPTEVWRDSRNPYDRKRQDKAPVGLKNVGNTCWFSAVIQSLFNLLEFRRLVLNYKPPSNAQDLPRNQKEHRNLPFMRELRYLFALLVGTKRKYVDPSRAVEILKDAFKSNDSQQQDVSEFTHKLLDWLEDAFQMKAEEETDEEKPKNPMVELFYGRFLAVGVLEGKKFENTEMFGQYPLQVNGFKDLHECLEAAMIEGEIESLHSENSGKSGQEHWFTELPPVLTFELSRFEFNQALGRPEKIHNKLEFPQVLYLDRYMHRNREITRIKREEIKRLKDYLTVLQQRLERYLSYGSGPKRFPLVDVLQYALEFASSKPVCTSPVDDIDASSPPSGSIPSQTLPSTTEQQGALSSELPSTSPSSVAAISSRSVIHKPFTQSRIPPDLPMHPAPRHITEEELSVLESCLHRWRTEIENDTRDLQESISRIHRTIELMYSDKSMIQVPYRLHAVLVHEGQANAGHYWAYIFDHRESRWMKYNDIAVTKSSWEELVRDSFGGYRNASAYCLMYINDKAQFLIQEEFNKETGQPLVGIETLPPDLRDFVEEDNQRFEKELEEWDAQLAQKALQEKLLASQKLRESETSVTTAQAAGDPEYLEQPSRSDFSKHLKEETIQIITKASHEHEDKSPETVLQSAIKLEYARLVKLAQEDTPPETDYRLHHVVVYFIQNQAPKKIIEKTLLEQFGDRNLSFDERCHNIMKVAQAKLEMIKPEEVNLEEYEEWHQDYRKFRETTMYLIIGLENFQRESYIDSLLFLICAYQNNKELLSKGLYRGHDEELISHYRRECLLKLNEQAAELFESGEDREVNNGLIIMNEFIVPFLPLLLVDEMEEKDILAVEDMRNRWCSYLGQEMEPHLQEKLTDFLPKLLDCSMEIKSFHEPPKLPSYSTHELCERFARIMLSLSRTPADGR
In short: as §1

[5] = molecular target: T4, USP28 (UniProt Q96RU2)
T4 sequence (whole entry): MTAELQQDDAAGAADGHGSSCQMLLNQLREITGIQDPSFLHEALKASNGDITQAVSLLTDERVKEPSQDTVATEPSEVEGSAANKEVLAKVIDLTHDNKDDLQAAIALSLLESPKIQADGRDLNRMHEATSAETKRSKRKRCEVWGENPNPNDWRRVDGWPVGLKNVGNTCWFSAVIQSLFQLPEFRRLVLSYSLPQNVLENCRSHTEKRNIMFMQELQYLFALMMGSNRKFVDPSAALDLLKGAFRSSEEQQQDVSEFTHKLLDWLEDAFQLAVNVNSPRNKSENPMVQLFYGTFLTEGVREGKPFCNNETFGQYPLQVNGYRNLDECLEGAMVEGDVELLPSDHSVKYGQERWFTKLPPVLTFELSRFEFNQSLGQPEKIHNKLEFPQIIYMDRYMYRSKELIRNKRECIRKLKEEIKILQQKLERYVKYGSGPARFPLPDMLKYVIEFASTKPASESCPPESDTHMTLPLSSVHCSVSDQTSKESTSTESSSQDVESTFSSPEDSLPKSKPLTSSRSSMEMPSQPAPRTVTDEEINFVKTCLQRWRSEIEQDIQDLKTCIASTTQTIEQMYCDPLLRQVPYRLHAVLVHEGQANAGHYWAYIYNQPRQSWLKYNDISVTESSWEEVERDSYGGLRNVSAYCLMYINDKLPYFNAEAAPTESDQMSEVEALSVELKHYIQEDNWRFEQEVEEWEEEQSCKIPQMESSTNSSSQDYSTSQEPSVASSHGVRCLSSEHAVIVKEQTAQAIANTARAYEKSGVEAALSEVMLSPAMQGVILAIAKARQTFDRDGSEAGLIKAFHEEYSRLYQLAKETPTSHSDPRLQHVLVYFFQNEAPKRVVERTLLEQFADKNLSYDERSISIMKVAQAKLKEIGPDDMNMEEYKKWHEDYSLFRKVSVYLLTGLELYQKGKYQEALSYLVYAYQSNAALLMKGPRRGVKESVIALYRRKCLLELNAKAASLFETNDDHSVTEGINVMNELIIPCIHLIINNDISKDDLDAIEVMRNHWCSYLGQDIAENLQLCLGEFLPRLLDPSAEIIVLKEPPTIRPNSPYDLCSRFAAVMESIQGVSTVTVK
In short: as §1

Measured: log2 ratio of Biotin-Ahx-Ub-VS probe labelling

Sequence of USP24 (Q9UPU5 whole entry): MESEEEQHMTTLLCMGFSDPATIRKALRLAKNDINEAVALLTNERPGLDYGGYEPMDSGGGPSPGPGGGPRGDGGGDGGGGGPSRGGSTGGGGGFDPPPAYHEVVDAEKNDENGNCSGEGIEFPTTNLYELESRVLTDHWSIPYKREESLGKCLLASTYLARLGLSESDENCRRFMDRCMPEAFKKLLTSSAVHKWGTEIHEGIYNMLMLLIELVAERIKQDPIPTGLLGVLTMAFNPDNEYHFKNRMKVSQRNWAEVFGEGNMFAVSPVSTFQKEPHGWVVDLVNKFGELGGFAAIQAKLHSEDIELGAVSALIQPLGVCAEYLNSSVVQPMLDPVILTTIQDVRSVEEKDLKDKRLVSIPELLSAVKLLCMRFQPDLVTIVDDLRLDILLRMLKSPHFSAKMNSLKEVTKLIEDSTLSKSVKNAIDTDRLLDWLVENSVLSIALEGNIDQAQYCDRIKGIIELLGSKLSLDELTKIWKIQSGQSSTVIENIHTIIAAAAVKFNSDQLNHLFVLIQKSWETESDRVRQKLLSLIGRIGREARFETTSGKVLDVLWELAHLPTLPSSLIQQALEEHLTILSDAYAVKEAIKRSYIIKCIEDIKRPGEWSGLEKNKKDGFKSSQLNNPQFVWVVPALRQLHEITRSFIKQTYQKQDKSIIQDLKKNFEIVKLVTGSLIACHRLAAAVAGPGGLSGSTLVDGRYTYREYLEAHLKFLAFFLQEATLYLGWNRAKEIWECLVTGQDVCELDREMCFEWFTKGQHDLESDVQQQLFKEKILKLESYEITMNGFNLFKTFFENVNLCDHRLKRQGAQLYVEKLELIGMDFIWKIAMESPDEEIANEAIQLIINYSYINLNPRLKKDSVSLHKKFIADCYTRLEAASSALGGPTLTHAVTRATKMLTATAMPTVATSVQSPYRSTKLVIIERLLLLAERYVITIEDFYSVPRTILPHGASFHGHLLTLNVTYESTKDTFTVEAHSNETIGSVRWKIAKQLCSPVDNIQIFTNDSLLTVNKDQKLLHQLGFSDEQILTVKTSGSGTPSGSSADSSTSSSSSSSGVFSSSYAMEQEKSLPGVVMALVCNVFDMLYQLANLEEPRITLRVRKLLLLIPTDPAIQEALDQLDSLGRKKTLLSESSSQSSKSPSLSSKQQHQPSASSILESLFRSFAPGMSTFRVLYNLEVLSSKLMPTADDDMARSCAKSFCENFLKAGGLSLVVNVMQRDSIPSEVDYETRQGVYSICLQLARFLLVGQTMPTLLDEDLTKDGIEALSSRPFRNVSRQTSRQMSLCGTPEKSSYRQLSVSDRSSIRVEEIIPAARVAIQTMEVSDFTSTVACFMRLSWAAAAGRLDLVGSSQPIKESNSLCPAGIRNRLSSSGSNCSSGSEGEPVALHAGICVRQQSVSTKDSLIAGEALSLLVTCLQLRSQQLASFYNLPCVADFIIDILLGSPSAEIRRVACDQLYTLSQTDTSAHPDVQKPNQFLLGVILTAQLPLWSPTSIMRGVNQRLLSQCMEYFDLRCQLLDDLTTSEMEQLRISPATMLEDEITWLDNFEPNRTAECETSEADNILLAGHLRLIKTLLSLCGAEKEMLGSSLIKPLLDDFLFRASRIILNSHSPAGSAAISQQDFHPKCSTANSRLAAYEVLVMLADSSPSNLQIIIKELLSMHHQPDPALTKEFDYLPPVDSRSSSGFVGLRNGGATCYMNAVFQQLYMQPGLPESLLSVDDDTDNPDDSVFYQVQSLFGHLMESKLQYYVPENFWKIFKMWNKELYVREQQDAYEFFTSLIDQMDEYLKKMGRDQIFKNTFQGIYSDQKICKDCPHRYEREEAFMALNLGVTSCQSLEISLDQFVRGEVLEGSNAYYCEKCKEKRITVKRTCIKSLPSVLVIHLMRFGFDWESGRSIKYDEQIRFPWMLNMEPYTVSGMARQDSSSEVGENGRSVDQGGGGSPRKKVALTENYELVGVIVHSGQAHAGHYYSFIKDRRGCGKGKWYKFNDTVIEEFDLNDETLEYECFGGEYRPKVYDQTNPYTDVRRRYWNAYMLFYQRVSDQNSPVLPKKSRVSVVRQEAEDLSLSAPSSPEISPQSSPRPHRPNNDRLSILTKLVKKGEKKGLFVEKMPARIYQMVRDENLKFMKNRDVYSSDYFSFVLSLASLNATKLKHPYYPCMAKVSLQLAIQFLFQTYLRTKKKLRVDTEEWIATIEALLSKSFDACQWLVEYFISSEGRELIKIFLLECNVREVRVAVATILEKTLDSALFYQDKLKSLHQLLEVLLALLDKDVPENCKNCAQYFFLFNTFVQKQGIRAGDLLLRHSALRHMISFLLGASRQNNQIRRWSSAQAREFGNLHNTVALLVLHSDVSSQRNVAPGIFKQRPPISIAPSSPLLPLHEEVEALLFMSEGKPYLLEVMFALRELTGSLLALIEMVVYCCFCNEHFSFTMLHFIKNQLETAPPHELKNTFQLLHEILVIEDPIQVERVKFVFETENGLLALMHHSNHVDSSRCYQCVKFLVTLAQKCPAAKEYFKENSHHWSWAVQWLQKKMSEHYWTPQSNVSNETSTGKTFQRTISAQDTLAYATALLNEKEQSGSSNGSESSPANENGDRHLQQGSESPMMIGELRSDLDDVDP

Cc1ncc2c(n1)CCN(C(=O)CCl)C2
inactive: [1] -0.479 | [2] -0.119 | [3] -0.198 | [4] -0.361 | [5] -0.688
